# “And” between values parts separate entries of the source, which are not always exact repeats. Equal entries are not always repeated. Records with an inconclusive call do not appear. Where a call stands in place of a potency, no number is given. The source made the active and inactive calls. Unless noted, calls come from the whole dose curve.
# System: not listed separately
# Experiment: qHTS assay to identify small molecule agonists of the estrogen related receptor signaling pathway with the pleiotropic PPARgamma coactivator (PGC) from Tox21 10K library (AID 1224842; active = well fitted activation curve with a large enough effect in the repeat runs; note: nearly all actives have a fitted effect of over 15% in size)
# Conditions: PGC/ERR reporter cell line, luciferase ONE-Glo, 18 h; series mostly up to 92.4 µM
# Procedure, shortened: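 PGC/ERR reporter cell line, 2,000 cells per well, incubated 6 h at 37 C before 23 nL compound in DMSO was added. After 18 h at 37 C, One-Glo luminescence read following 30 min at room temperature.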
row,SMILES,Potency
1,C[C@H](N)[C@H](O)c1ccc(O)c(O)c1,inactive
2,CCOC(C(=O)OCCN(C)C)(c1ccccc1)c1ccccc1,inactive
3,O=C=NC1CCCCC1,inactive
4,CCCCCCCCCCCCN(C)C,inactive
5,CCOP(=S)(OCC)Oc1ccc(S(C)=O)cc1 (stereo not drawn),inactive
6,Nc1cc(Cl)cc(C(=O)O)c1Cl,inactive
7,CC1(C)CC(=O)CC(C)(C)N1[O],inactive
8,CC(C)(C)OOC(C)(C)CCC(C)(C)OOC(C)(C)C,inactive

# Biological target: Thyrotropin receptor (Homo sapiens) (UniProt P16473)
# Experiment: qHTS assay to identify small molecule agonists of the thyroid stimulating hormone receptor (TSHR) signaling pathway (AID 1224843); note: nearly all actives have a fitted effect of over 45% in size; note: potency is the fitted concentration of half-maximal effect
# Conditions: TSHR-HEK293 cells, cAMP HTRF, agonist mode, 30 min; series mostly up to 92.4 µM
# Procedure, shortened: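 TSHR-HEK293 cells in agonist mode, 30 min room-temperature step, then cAMP measured by competitive HTRF (cAMP-d2 with anti-cAMP cryptate) after 1 h at room temperature. Tested at 15 concentrations in triplicate.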
# Thyrotropin receptor (Homo sapiens), sequence (P16473 whole entry, looked up): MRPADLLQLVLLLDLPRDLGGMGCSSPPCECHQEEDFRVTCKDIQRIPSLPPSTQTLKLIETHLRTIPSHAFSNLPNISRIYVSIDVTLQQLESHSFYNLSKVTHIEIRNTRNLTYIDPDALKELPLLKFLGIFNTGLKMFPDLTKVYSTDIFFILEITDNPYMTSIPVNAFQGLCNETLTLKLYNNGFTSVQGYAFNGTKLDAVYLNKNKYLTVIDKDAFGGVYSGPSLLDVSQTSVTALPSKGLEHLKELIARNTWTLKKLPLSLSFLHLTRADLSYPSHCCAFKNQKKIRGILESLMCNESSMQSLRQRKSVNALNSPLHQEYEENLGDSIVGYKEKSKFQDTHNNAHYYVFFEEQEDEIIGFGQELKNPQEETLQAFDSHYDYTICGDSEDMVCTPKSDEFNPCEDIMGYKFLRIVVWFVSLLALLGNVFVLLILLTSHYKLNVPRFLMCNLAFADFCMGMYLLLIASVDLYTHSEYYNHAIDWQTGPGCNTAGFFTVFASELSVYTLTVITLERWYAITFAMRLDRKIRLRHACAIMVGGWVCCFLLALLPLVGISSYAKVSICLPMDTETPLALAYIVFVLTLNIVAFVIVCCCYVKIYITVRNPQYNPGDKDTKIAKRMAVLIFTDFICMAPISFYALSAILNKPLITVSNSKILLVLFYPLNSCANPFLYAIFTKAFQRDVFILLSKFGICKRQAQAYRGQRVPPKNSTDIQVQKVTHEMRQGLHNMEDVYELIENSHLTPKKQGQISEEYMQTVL
row,SMILES,Potency
1,Clc1ccccc1,inactive
2,CCCN(CCC)c1c([N+](=O)[O-])cc(C(C)C)cc1[N+](=O)[O-],6.71 µM (active) and 12.2 µM (active)
3,O=C=NC1CCCCC1,inactive
4,CCOP(=S)(OCC)SCSc1cc(Cl)ccc1Cl,inactive
5,CCCCCCCCCCCCN(C)C,inactive
6,O=C(O)c1cc(I)cc(I)c1I,inactive
7,CN1C(=O)CN=C(c2ccccc2)c2cc([N+](=O)[O-])ccc21,inactive
8,CCOP(=S)(OCC)Oc1ccc(S(C)=O)cc1 (stereo not drawn),inactive
9,CC(C)(c1ccccc1)c1cc(-n2nc3ccccc3n2)c(O)c(C(C)(C)c2ccccc2)c1,inactive
10,Cc1nnc(-c2ccccc2)c(=O)n1N,inactive
11,O=CC=O,inactive
12,CC(Cl)C(=O)O (stereo not drawn),inactive
13,O=S(=O)(Cl)Cl,inactive
14,COc1ccc(C(O)(c2cncnc2)C2CC2)cc1 (stereo not drawn),inactive
15,O=C(O)CCCOc1ccc(Cl)cc1Cl,inactive
16,O=C1CC[C@@]2(O)[C@H]3Cc4ccc(O)c5c4[C@@]2(CCN3CC2CC2)[C@H]1O5,inactive
17,Nc1ccccc1C(=O)OCC(O)CO (stereo not drawn),inactive
18,FC(F)OC(F)(F)C(F)Cl (stereo not drawn),inactive
19,COCc1cnc(C2=NC(C)(C(C)C)C(=O)N2)c(C(=O)O)c1 (stereo not drawn),inactive
20,CCCCC#N,inactive
21,CC1(C)CC(=O)CC(C)(C)N1[O],inactive
22,CCCCCCCCCCCCCCCl,inactive
23,FC(Cl)(Cl)C(F)(Cl)Cl,inactive
24,CC(C)(C)OOC(C)(C)CCC(C)(C)OOC(C)(C)C,inactive
25,ClCc1ccccc1Cl,inactive
26,c1ccc2sc(SNC3CCCCC3)nc2c1,inactive
27,O=C(O)C(Cl)(Cl)Br,inactive
28,N#CC(C#N)=Cc1ccc(O)c(O)c1,inactive
29,O=C(O)C(F)(F)C(F)(F)C(F)(F)C(F)(F)C(F)(F)F,inactive
30,C[C@H]1O[C@H](OC2[C@@H](O)[C@@H](O)C(O)[C@H](O)[C@H]2O)[C@@H](N)C[C@@H]1N=C(N)C(=O)O (stereo partly drawn),inactive
